An excerpt weighted towards active compounds, which were near 4.2% of everything screened.
CCHFV vOTU inh – blocks the CCHF virus ovarian tumor domain protease; AID 651958; 370,000 tested, 0.55% active; CCHFV vOTU protease, Pep-AMC fluorescence; inhibition, % at 11.5 µM; further: 0% = vehicle wells with enzyme and 100% = no enzyme wells
FBA Mtb inh – inhibits M. tuberculosis FBA enzyme. purified M. tuberculosis FBA, fluorescence read-out. inhibition, % at 1 µM. 360,000 tested, 2.3% active. AID 588726; in the data active means inhibition above about 27%;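 further: 0% = vehicle and 100% = reference inhibitor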
Target sequence (P9WQA3 whole entry, looked up): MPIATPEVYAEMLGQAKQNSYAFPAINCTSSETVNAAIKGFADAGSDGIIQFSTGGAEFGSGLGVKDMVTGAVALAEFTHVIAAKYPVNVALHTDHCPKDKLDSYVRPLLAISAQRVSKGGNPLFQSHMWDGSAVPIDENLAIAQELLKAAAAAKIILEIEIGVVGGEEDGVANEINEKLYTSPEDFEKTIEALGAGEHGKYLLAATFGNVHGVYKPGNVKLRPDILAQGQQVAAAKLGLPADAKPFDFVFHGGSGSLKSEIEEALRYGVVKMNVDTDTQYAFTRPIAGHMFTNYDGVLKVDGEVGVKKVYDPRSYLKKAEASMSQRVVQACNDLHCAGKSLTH
Mtb betalactam – beta-lactam sensitization of Mtb H37Rv; 330,000 tested, 0.27% active; inhibition, % at 25 µM; M. tuberculosis H37Rv growth with meropenem, percent inhibition; call rule not given here;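 further: growth measured after seven days incubation then overnight dye step; 0% = bacteria only wells and 100% = bacteria with antibiotic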
GDH-TPI counter-1 – counter-screen for M. tuberculosis FBA inhibitors: GDH-TPI coupled enzymes. GDH-TPI coupled enzyme counterscreen, NADH absorbance. inhibition, % at 4.8 µM. 360,000 tested, 1.2% active;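 further: 0% = DMSO wells and 100% = wells lacking the enzyme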
RecA splice inh – inhibitors of M. tuberculosis RecA intein splicing; P9WHJ3; cell-free RecA intein splicing, fluorescence; inhibition, % (no concentration beside the values); 290,000 tested, 0.75% active; in the data active means inhibition above about 30%;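 further: 0% = vehicle wells and 100% = reference inhibitor control wells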
Mtb FBA inh conf – confirmation of M. tuberculosis fructose-bisphosphate aldolase inhibitors | purified M. tuberculosis FBA, fluorescence read-out | shares compounds with FBA Mtb inh | AID 651616 | 5,600 tested, 78% active | inhibition, % at 1 µM; in the data active means inhibition above about 27%;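 further: 0% = vehicle wells and 100% = reference inhibitor wells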
GDH-TPI counter-2 – counter-screen for M. tuberculosis FBA inhibitors: GDH-TPI coupled enzyme inhibition; shares compounds with FBA Mtb inh; GDH-TPI coupled enzyme counterscreen, fluorescence; inhibition, % at 1 µM; 5,600 tested, 81% active; in the data active means inhibition above about 10%
The depositor's hits bear a star. Unless noted, no stated cut-off is given here; in the data, active means inhibition above about 30%; inactive means the rest.

Screening Cn1c(Cc2cccs2)nnc1SCC(=O)Nc1ccc(OCc2ccccc2)cc1 returned CCHFV vOTU inh 0.
Cc1cccc(OCC(=O)Nc2cccc(C(=O)Nc3ccccc3C(=O)O)c2)c1 was read as CCHFV vOTU inh 11, FBA Mtb inh 1, Mtb betalactam 3, GDH-TPI counter-1 10 and RecA splice inh -1.
`Cc1ccc(Oc2coc3cc(O)ccc3c2=O)cc1` gave CCHFV vOTU inh -27, FBA Mtb inh 40*, Mtb betalactam -3, GDH-TPI counter-1 17, RecA splice inh 0, Mtb FBA inh conf 53* and GDH-TPI counter-2 57*.
C/C(=N\Nc1nc(-c2cc(C)ccc2C)cs1)c1cc2c(ccc3ccccc32)oc1=O was read as CCHFV vOTU inh -18, FBA Mtb inh 29*, Mtb betalactam 1, GDH-TPI counter-1 12, RecA splice inh -12, Mtb FBA inh conf 69* and GDH-TPI counter-2 43*.
Screening Cn1ccc2c(-c3ccc(C(N)=O)cc3)cc3c(c21)C1CCC3C1 (stereo unspecified) returned CCHFV vOTU inh 1, FBA Mtb inh 53*, Mtb FBA inh conf 113* and GDH-TPI counter-2 103*.
Screening CCOC(=O)[C@]12CCCC=C1N(CCCOC)C(=O)[C@@H]2CC(=O)NCCCN1CCCC1=O returned CCHFV vOTU inh -6.
`NC(=O)COc1ccc2oc(-c3ccccc3)cc(=O)c2c1` gave CCHFV vOTU inh -28, FBA Mtb inh 77*, GDH-TPI counter-1 23, RecA splice inh 0, Mtb FBA inh conf -4 and GDH-TPI counter-2 -8.
`O=C(Nc1ccccc1)Nc1cccc(-c2cn3cccnc3n2)c1` gave CCHFV vOTU inh 10, FBA Mtb inh 4, Mtb betalactam -11, GDH-TPI counter-1 10 and RecA splice inh -5.
Screening Cc1ccc(C(=O)NC2CCCCN(C)C2=O)c(C)c1 (stereo unspecified) returned CCHFV vOTU inh -11.
Screening CCN1CCN(c2cc(=O)n3ccccc3n2)CC1 returned CCHFV vOTU inh 8, FBA Mtb inh 7, Mtb betalactam 3 and GDH-TPI counter-1 13.
Screening CSC1=NC(NCCCO)c2c(sc3c2CC(C)(C)OC3)N1 (stereo unspecified) returned CCHFV vOTU inh -45, FBA Mtb inh 28*, Mtb betalactam -11, GDH-TPI counter-1 12, RecA splice inh -3, Mtb FBA inh conf 107* and GDH-TPI counter-2 92*.
`O=C(CSc1cccc2cccnc12)N1CCCC1` gave CCHFV vOTU inh -24, FBA Mtb inh 33*, Mtb betalactam 32, GDH-TPI counter-1 5, RecA splice inh -3, Mtb FBA inh conf 140* and GDH-TPI counter-2 108*.
COc1ccc(/C(C)=N/N=C(N)N)c(O)c1 was read as CCHFV vOTU inh 3, FBA Mtb inh 2, Mtb betalactam -4, GDH-TPI counter-1 9 and RecA splice inh -3.
COc1cc2c(C#N)c(N3CCN(C)CC3)nc(N)c2c(N)n1 was read as CCHFV vOTU inh -75, FBA Mtb inh 81*, Mtb betalactam 1, GDH-TPI counter-1 14, RecA splice inh -2, Mtb FBA inh conf active and GDH-TPI counter-2 active.
For O=C(c1cc(-c2cccs2)nc2ccccc12)N1CCN(CCO)CC1 the results were CCHFV vOTU inh -82, FBA Mtb inh 99*, GDH-TPI counter-1 8, Mtb FBA inh conf active and GDH-TPI counter-2 active.
Screening CC1CCCN(S(=O)(=O)c2ccc3c(c2)c(=O)nc2ccccn23)C1 (stereo unspecified) returned CCHFV vOTU inh -78, FBA Mtb inh 66*, Mtb betalactam -4, GDH-TPI counter-1 12, RecA splice inh -2, Mtb FBA inh conf 89* and GDH-TPI counter-2 65*.
Screening CC(C)Cn1cc(C(=O)N2CCOCC2)c2c3ccccc3n(C)c2c1=O returned CCHFV vOTU inh -47, FBA Mtb inh 41*, Mtb betalactam -3, GDH-TPI counter-1 5, Mtb FBA inh conf 42* and GDH-TPI counter-2 26*.
For CC1CCC2(CC1)CCN(CCCOC(=O)Nc1ccc3c(c1)OCO3)C2=O (stereo unspecified) the results were CCHFV vOTU inh 11.
`COc1ccc(CCn2c(-c3ccccc3)nc3c(c(=O)c4ccccc4n3C)c2=O)cc1` gave CCHFV vOTU inh 0, Mtb betalactam -4 and RecA splice inh -2.
`CCOC(=O)c1[nH]c2ccc(C(=O)OC)cc2c1C(=O)OCC` gave CCHFV vOTU inh 7, FBA Mtb inh 46*, Mtb betalactam 18, GDH-TPI counter-1 8, RecA splice inh -3, Mtb FBA inh conf 114* and GDH-TPI counter-2 93*.
CCCCCC(=O)Nc1cccc(-c2nc3ncccc3o2)c1 was read as CCHFV vOTU inh -8, FBA Mtb inh 41*, Mtb betalactam -1, GDH-TPI counter-1 8, RecA splice inh -2, Mtb FBA inh conf 72* and GDH-TPI counter-2 61*.
For c1csc(C2Nc3ccccc3-c3nc4ccccc4n32)c1 (stereo unspecified) the results were CCHFV vOTU inh -295, FBA Mtb inh 58*, Mtb betalactam inconclusive, GDH-TPI counter-1 22, RecA splice inh -15, Mtb FBA inh conf 138* and GDH-TPI counter-2 97*.
Screening O=C(Nc1ccc2c(c1)OCO2)C1Cc2c(-c3ccc4c(c3)OCO4)ccnc2O1 (stereo unspecified) returned CCHFV vOTU inh 8, FBA Mtb inh 36*, GDH-TPI counter-1 -6, Mtb FBA inh conf 77* and GDH-TPI counter-2 61*.
CCCCCCc1cc2cc(C(=O)OCC)c(=O)oc2cc1O was read as CCHFV vOTU inh 10, FBA Mtb inh 44*, Mtb betalactam -1, GDH-TPI counter-1 9, RecA splice inh inactive, Mtb FBA inh conf 136* and GDH-TPI counter-2 97*.
For COc1ccc2c(COC(=O)CCS(=O)(=O)c3ccc(C)cc3)cc(=O)oc2c1 the results were CCHFV vOTU inh -48, FBA Mtb inh 107*, Mtb betalactam 1, GDH-TPI counter-1 9, RecA splice inh -4, Mtb FBA inh conf 30* and GDH-TPI counter-2 26*.
`O=C1c2ccccc2C(=O)C12OC(c1ccccc1)C1(C(=O)c3ccccc3C1=O)C2c1ccc([N+](=O)[O-])cc1` (stereo unspecified) gave CCHFV vOTU inh 22, FBA Mtb inh 2, Mtb betalactam 3, GDH-TPI counter-1 9 and RecA splice inh 2.
`COc1cccc(C(=O)n2ccc3ccc(-c4ccc5ccn(Cc6ccccc6)c5c4)cc32)c1` gave CCHFV vOTU inh 2.

Screens deposited in PubChem BioAssay by several laboratories.
